The list is not random: actives were taken first. Their share in the collection is about 19%.
HT1080-NT tox: qHTS for induction of synthetic lethality in tumor cells producing 2HG: qHTS for the HT-1080-NT fibrosarcoma cell line | hit rate 1.6% among 360,000 | Potency, µM (top dose mostly 46.1 µM), for the others: at the highest dose activity, negative = less viability, usual class: cytotoxic | AID 686970, 2013 | HT-1080-NT fibrosarcoma viability, CellTiter-Glo ATP luminescence, 48 h;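 further: NT is the 2HG producing partner of a matched IDH1 knockdown line; potency means the concentration at half of the fitted maximal effect; 0% = DMSO-treated cells and -100% = media-only wells without cells; nearly all actives have a fitted effect of over 55% in size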
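Viability by CellTiter-Glo luminescence after 48 h compound exposure at 37C of HT-1080-NT cells (750/well, RPMI, 5% FBS). % activity scaled between DMSO wells and medium-only wells, then curve-fitted and categorized by curve class.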
DT40 TDP1 CPT: qHTS for Inhibitors of human tyrosyl-DNA phosphodiesterase 1 (TDP1): qHTS in cells in presence of CPT | Potency, µM (top dose mostly 46.2 µM), without a hit: at the top dose activity change, negative = growth inhibition, most hits filed as inhibitors | AID 686979, 2013 | chicken DT40 Tdp1-/-;hTDP1 cells + 20 nM CPT, ATP luminescence, 48 h | hit rate 12% among 420,000; further: potency means the concentration at half of the fitted maximal effect; nearly all actives have a fitted effect of over 55% in size
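Cell growth measured by CellTiter-Glo luminescence after a minimum 48 h, 37 C compound exposure with 20 nM CPT in Tdp1-knockout DT40 cells stably expressing hTDP1, seeded 400/well; qHTS titration format.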
IL-1B inflam inh: qHTS for Inhibitors of Inflammasome Signaling: IL-1-beta AlphaLISA Primary Screen. THP-1 LPS/ATP IL-1B secretion, AlphaLISA, 16 h; hits give low values. activity change, % at 57.5 µM. hit rate 4.7% among 360,000; in the data active means activity change below about -50%; inconclusive means mostly about -30% to -49%
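Secreted IL-1B measured by AlphaLISA bead assay after 16 h compound exposure of THP-1 cells; compounds (final up to 57.5 uM) added 1 h before LPS (250 ng/mL) and ATP (1.25 mM) stimulation; lower signal means less secretion.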
DT40 TDP1 no CPT: qHTS for Inhibitors of human tyrosyl-DNA phosphodiesterase 1 (TDP1): qHTS in cells in absence of CPT. DT40 Tdp1-/- hTDP1 cells, no CPT, ATP luminescence, 48 h. Potency, µM (series often up to 46.2 µM), for the others: at the highest dose activity change, negative = growth inhibition, usual class: inhibitors. hit rate 15% among 420,000. AID 686978, 2013; further: potency means the concentration at half of the fitted maximal effect; nearly all actives have a fitted effect of over 55% in size
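Luminescent ATP content (CellTiter-Glo) served as the growth readout. Knockout chicken DT40 cells expressing human TDP1 were exposed to compounds without camptothecin for a minimum 48 hr at 37 °C.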
HT1080 IDH1KD tx: qHTS for induction of synthetic lethality in tumor cells producing 2HG: qHTS for the HT-1080-IDH1KD cell line; hit rate 2% among 360,000; AID 686971, 2013; Potency, µM (highest dose often 46.1 µM), inactives show at the highest dose activity, negative = toxicity, actives largely listed as cytotoxic; HT-1080 IDH1 knockdown viability, ATP luminescence, 48 h;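 further: potency means the concentration at half of the fitted maximal effect; 0% = DMSO wells and -100% = cell-free medium wells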
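Knockdown cells (IDH1KD HT-1080) received compounds 2 h after plating at 750 cells/well and were kept 48 h at 37 °C in 5% FBS RPMI. A CellTiter-Glo luminescence read gave % activity for curve fitting.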
An asterisk follows results filed as active; ? = inconclusive; / = no result shown; [ ] = remark or other dose. Unless noted, the call rests on the fitted dose curve; in most records, active means well fitted curve in the direction sought with a large enough effect; inconclusive means small, poorly fitted or top-dose-only effect, or another doubt; inactive means no such curve, though single readings can be large; an effect the other way counts as inactive or inconclusive. Unless noted, on the % scale 0 is the no-effect control and ±100 the full control effect.

SMILES | HT1080-NT tox | DT40 TDP1 CPT | IL-1B inflam inh | DT40 TDP1 no CPT | HT1080 IDH1KD tx
COC(=O)c1sc2ccccc2c1S(=O)(=O)N1CCN(c2ccc(C(C)=O)cc2)CC1 | / | 16.4µM* | / | ? | /
CC(C)CCNC(=O)c1ccc(Cn2c(=O)c3cccn3c3cccnc32)cc1 | / | ? | / | 0.517µM* | /
COc1cccc(/C=N/NC(=O)CNC(=O)c2cccnc2)c1O | ? | -102.7% | 127.5 | 7.31µM* | 11.6µM*
COc1ccc(OCCn2c(C)nc3ccccc32)cc1 | -4.6% | ? | ? | ? | -6.3%
COc1ccc(Cc2c(-c3ccc(C)cc3)nc3c(C)cc(Br)cn23)c(C)c1 | -4.2% | ? | 38.8 | ? | -3.8%
COc1cccc(C(=O)N2CCN(CCc3ccncc3)CC2)c1 | / | -20.6% | / | -6.1% | /
O=C(Nc1nc2ccccc2s1)c1ccccc1[N+](=O)[O-] | -15.3% | -19.0% | -14.4 | 5.8% | -5.3%
COc1ccc(/C=C/c2ccncc2)c2ccccc12 | ? | -21.2% | 12.0 | ? | ?
O=C(CSc1nc2ccccc2c(=O)n1-c1ccccc1)N1CCC1 | 1.2% | 7.6% | 4.5 | 0.0% | 4.0%
CN(C)/C=N/NC(=O)C1Cc2c(ccc3ccccc23)O1 (centres undefined) | 0.0% | -10.0% | -24.1 | -3.2% | -2.5%
Cc1cccc(N2CCN(C(=O)c3ccc(Cl)c(S(=O)(=O)N4CCc5ccccc5C4)c3)CC2)c1C | 1.0% | ? | -9.8 | 14.6µM* | 5.8%
N#Cc1cc2sc3nnc(-c4ccncc4)n3c2cc1C#N | ? | ? | -83.3* | 10.3µM* | ?
COc1ccc(CNC(=O)Cc2c(C)c3cc4c(C)coc4cc3oc2=O)cc1OC | / | -2.5% | / | -9.0% | /
CC(C)C[C@@H](CN1CCC[C@@H]1CN1C(=S)NC[C@@H]1Cc1ccccc1)N1C[C@H](Cc2ccc(O)cc2)N(CCc2ccccc2)C1=S | ? | ? | 0.0 | 18.4µM* | ?
CCC(C)c1ccc(O)c(NC(=S)NC(=O)c2cccs2)c1 (centres undefined) | -21.8% | 13µM* | 1.6 | 23.1µM* | ?
COc1ccc(S(=O)(=O)NC(=O)C2(C)CCN2C(=O)c2c(C)noc2C)cc1 (centres undefined) | ? | -1.2% | -17.6 | -12.6% | 1.1%
CS(=O)(=O)N1CCc2cc(S(=O)(=O)NCc3ccccc3Cl)ccc21 | / | -23.6% | / | -28.7% | /
CCCC(=O)C1=C(c2ccc(C)c(C)c2)N(C(=O)CCC)n2c(CC)nnc2S1 | / | ? | / | 23.1µM* | /
CN(C)CCNC(=O)c1ccc(-n2c(-c3ccccc3)cc3c2CCCC3)cc1 | / | ? | / | 16.4µM* | /
O=C(NC1CC1)c1nc(Cn2cc([N+](=O)[O-])cn2)no1 | 13.8% | -8.7% | 21.3 | -26.4% | 0.0%
O=C(c1ccc(C(F)(F)F)cc1)C1CCCN(Cc2cccn2-c2ncccn2)C1 (centres undefined) | ? | ? | -72.9* | 25.9µM* | ?
O=C(O)c1cc2ccccc2cn1 | 9.9% | 0.3% | 5.6 | -0.4% | 9.5%
COc1ccc(CCc2c[nH]c(=O)c3cncnc23)cc1OC | 1.1% | -19.4% | / | ? | -1.8%
O=C(OCC12CC3CC(CC(C3)C1)C2)c1ccc(NCc2cc(O)ccc2O)cc1 | ? | 1.46µM* | -51.8* | 0.731µM* | 20.6µM*

Compound activity (PubChem BioAssay)
